Results as given in PubChem BioAssay (NCATS).
Results filed as inconclusive are left out.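 The calls were made as follows, unless noted: active = compounds whose dose series gives a full or clear partial fitted curve of increased nuclear translocation; inconclusive = weak partial curve or effect only at the top dose; inactive = no dose-dependent translocation response.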

test system: not listed separately; experiment: Stat Signaling Pathway (AID 446; active = well fitted curve in either direction with a large enough effect, not every such curve was filed as active;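 also: ME-180 cervical cancer cells given 40 pM IL-6 alongside compound; SIE-controlled beta-lactamase reporter measured as 460/530 nm FRET emission ratio; % is scaled to controls: 0 for no effect and ±100 for the full control effect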); conditions: ME-180 (cervical carcinoma) SIE beta-lactamase reporter, IL-6 stimulated, 5 h; at 17.2 µM (top of the series) unless noted
Summary of the method: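 Emission at 460 and 530 nm (excitation 405 nm) reports SIE-controlled beta-lactamase in ME-180 cells. Cells received compound with 40 pM IL-6 for 5 hrs at 37 C; data scaled between 300 pM IL-6 and 125 nM JAK-inhibitor controls.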

activity, negative = inhibition, inactive:
Cc1[nH]nc(-c2ccc(O)cc2O)c1Oc1ccccc1 -21.9%
Cc1ccc(S(=O)(=O)NC(=O)NCc2ccc3c(c2)OCO3)cc1 0.559%
COc1ccc(OC)c2c1CCC2=O 6.79%
CC1(C)Cc2nc(N)c(C(=O)NCCO)cc2CO1 9.02%
Cc1nc(SCC(N)=O)[nH]c(=O)c1Cc1ccc(OC(C)C)cc1 8.12%
CCSc1nc(N)c2c3c(sc2n1)CCC3 -3.03%
Cc1nc(NS(=O)(=O)c2ccccc2)sc1NC(=O)OCCN(C)C 0.248%
CCOC(=O)CC(=O)CSc1nc(N)c(C#N)c(-c2ccc(F)cc2)c1C#N -17.8%
CC12CCC(C(=O)NCCCN3CCOCC3)(OC1=O)C2(C)C (stereo not given) 3.88%
COc1ccc(C2=Nn3c(nnc3-c3ccccn3)SC2)cc1 6.62%
COc1ccc(OC(=O)c2cc3ccccc3o2)cc1 10.1%
CCN(CC)CCN1C(=O)C(=O)/C(=C(/O)c2ccc(OC(C)C)cc2)C1c1ccncc1 (stereo not given) -2.31%
Cc1cc(Cl)ccc1OCC(=O)OC(C)C(=O)N(C)C (stereo not given) -3.58%
c1ccc(-n2ncc3c(NCC4CCCO4)ncnc32)cc1 (stereo not given) 2.07%
COc1cccc(-c2nn3c(-c4ccccn4)nnc3s2)c1 9.86%
CC(=O)c1c(C(C)=O)c(C)n(NC(=O)c2ccncc2)c1C 17%
CC1(C)Cc2c(C#N)c(N3CCN(C(=O)c4ccccc4)CC3)nc(-c3ccco3)c2CS1 9.81%
CNC(=O)c1cc2ccccc2o1 2.75%
CCCCn1c(C)cc2cc(O)ccc21 -8.99%
c1ccc2c(c1)nc(CN1CCOCC1)n1c3ccccc3nc21 14.3%
CC(O)CNc1nc2c(c(=O)n(C)c(=O)n2C)n1CCc1ccccc1 (stereo not given) -8.4%
Nc1nc(NC(=O)Cc2ccccc2)nn1-c1ccccc1 4.24%
CCN(CC)c1ncc(C)c(=O)[nH]1 7.65%
C=CCNc1nc(C)nc(OC)n1 4.41%
Fc1ccc(C2C3=C(Nc4ncnn42)c2ccccc2OC3c2ccncc2)cc1 (stereo not given) -12.3%
COc1cc(OC)cc(C(=O)N2CCC(N3CCN(c4ccccc4)CC3)CC2)c1 4.25%
CCOC(=O)C(C)Oc1ccc2c(C)cc(=O)oc2c1C(C)=O (stereo not given) 4.2%
CN(C)/C=C1\N=C(c2ccc(Cl)cc2Cl)OC1=O 3.89%
C/C(NC(=O)c1ccccc1F)=C1\C(=O)C[C@@H]2[C@H]1C2(C)C -6.06%
C=CCc1c(C)nc(SCCC)[nH]c1=O -7.18%
COC(=O)C1=C(C)N=C2SC(C)C(=O)N2C1c1ccc(C(=O)OC)cc1 (stereo not given) -11.1%
COc1ccc(-c2ncncc2-c2csc(C)n2)c(O)c1 0.893%
COc1ccc(C2Nc3ccccc3C(=O)N2Cc2ccco2)cc1CN1C(=O)c2ccccc2C1=O (stereo not given) -19.4%
COc1ccccc1C1(CC(=O)N2CCOCC2)CCOC(C(C)C)C1 (stereo not given) -0.0907%
Cc1ccc(C(C)C)c(OCCNc2nc3c(c(=O)n(C)c(=O)n3C)n2C)c1 -22.6%
Cc1ccc(N(CC(O)CN2CCCC2)S(=O)(=O)c2ccc(C)cc2)cc1 (stereo not given) 11.3%
Cn1c(SCC(=O)NCc2ccccc2)nc2ccccc21 4.04%
O=C(O)CCN(CCC(=O)O)c1nnc(SCc2ccccc2)s1 11.2%
C=COC(=O)CSc1nc(-c2cccs2)ccc1C#N 12.2%
N#CCCSCc1ccc(OCC(=O)O)cc1 0.185%

biological target: Glucocorticoid receptor (Homo sapiens) (UniProt P04150); experiment: GR-GFP Redistribution (AID 450); conditions: U2OS GR-GFP nuclear translocation, laser cytometry, 2 h; series mostly up to 20.6 µM; also: potency is read from the fitted curve at half-maximal effect
Sequence (P04150 whole entry, looked up): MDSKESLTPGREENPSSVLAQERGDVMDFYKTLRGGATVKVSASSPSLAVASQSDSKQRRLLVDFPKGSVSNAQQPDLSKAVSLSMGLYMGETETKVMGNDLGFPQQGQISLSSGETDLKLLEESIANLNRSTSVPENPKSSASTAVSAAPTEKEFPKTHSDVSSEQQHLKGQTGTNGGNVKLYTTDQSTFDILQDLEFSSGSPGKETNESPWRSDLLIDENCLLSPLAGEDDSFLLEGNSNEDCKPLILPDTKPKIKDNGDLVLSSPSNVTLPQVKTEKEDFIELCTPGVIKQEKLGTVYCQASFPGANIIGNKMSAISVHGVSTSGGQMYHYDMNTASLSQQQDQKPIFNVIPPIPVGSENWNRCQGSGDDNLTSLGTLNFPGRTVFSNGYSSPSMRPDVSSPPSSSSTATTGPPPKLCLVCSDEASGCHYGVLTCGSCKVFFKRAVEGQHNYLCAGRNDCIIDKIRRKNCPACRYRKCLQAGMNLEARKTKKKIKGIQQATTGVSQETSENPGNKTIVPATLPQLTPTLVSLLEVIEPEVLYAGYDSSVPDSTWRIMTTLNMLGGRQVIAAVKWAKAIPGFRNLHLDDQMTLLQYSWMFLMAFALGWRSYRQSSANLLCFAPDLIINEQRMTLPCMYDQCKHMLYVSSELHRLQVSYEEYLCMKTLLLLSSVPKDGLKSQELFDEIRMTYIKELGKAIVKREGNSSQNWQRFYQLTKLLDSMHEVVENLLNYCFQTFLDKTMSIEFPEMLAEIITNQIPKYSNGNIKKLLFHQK

Potency, inactive:
Cc1[nH]nc(-c2ccc(O)cc2O)c1Oc1ccccc1 > 20.6 µM
Cc1ccc(S(=O)(=O)NC(=O)NCc2ccc3c(c2)OCO3)cc1 > 20.6 µM
COc1ccc(OC)c2c1CCC2=O > 20.6 µM
CC1(C)Cc2nc(N)c(C(=O)NCCO)cc2CO1 > 20.6 µM
Cc1nc(SCC(N)=O)[nH]c(=O)c1Cc1ccc(OC(C)C)cc1 > 20.6 µM
CCSc1nc(N)c2c3c(sc2n1)CCC3 > 20.6 µM
Cc1nc(NS(=O)(=O)c2ccccc2)sc1NC(=O)OCCN(C)C > 20.6 µM
CCOC(=O)CC(=O)CSc1nc(N)c(C#N)c(-c2ccc(F)cc2)c1C#N > 20.6 µM
CC12CCC(C(=O)NCCCN3CCOCC3)(OC1=O)C2(C)C (stereo not given) > 20.6 µM
COc1ccc(C2=Nn3c(nnc3-c3ccccn3)SC2)cc1 > 20.6 µM
COc1ccc(OC(=O)c2cc3ccccc3o2)cc1 > 20.6 µM
CCN(CC)CCN1C(=O)C(=O)/C(=C(/O)c2ccc(OC(C)C)cc2)C1c1ccncc1 (stereo not given) > 20.6 µM
Cc1cc(Cl)ccc1OCC(=O)OC(C)C(=O)N(C)C (stereo not given) > 20.6 µM
c1ccc(-n2ncc3c(NCC4CCCO4)ncnc32)cc1 (stereo not given) > 20.6 µM
COc1cccc(-c2nn3c(-c4ccccn4)nnc3s2)c1 > 20.6 µM
CC(=O)c1c(C(C)=O)c(C)n(NC(=O)c2ccncc2)c1C > 20.6 µM
CC1(C)Cc2c(C#N)c(N3CCN(C(=O)c4ccccc4)CC3)nc(-c3ccco3)c2CS1 > 20.6 µM
CNC(=O)c1cc2ccccc2o1 > 20.6 µM
CCCCn1c(C)cc2cc(O)ccc21 > 20.6 µM
c1ccc2c(c1)nc(CN1CCOCC1)n1c3ccccc3nc21 > 20.6 µM
CC(O)CNc1nc2c(c(=O)n(C)c(=O)n2C)n1CCc1ccccc1 (stereo not given) > 20.6 µM
Nc1nc(NC(=O)Cc2ccccc2)nn1-c1ccccc1 > 20.6 µM
CCN(CC)c1ncc(C)c(=O)[nH]1 > 20.6 µM
C=CCNc1nc(C)nc(OC)n1 > 20.6 µM
Fc1ccc(C2C3=C(Nc4ncnn42)c2ccccc2OC3c2ccncc2)cc1 (stereo not given) > 20.6 µM
COc1cc(OC)cc(C(=O)N2CCC(N3CCN(c4ccccc4)CC3)CC2)c1 > 20.6 µM
CCOC(=O)C(C)Oc1ccc2c(C)cc(=O)oc2c1C(C)=O (stereo not given) > 20.6 µM
CN(C)/C=C1\N=C(c2ccc(Cl)cc2Cl)OC1=O > 20.6 µM
C/C(NC(=O)c1ccccc1F)=C1\C(=O)C[C@@H]2[C@H]1C2(C)C > 20.6 µM
C=CCc1c(C)nc(SCCC)[nH]c1=O > 20.6 µM
COC(=O)C1=C(C)N=C2SC(C)C(=O)N2C1c1ccc(C(=O)OC)cc1 (stereo not given) > 20.6 µM
COc1ccc(-c2ncncc2-c2csc(C)n2)c(O)c1 > 20.6 µM
COc1ccc(C2Nc3ccccc3C(=O)N2Cc2ccco2)cc1CN1C(=O)c2ccccc2C1=O (stereo not given) > 20.6 µM
COc1ccccc1C1(CC(=O)N2CCOCC2)CCOC(C(C)C)C1 (stereo not given) > 20.6 µM
Cc1ccc(C(C)C)c(OCCNc2nc3c(c(=O)n(C)c(=O)n3C)n2C)c1 > 20.6 µM
Cc1ccc(N(CC(O)CN2CCCC2)S(=O)(=O)c2ccc(C)cc2)cc1 (stereo not given) > 20.6 µM
Cn1c(SCC(=O)NCc2ccccc2)nc2ccccc21 > 20.6 µM
O=C(O)CCN(CCC(=O)O)c1nnc(SCc2ccccc2)s1 > 20.6 µM
C=COC(=O)CSc1nc(-c2cccs2)ccc1C#N > 20.6 µM
N#CCCSCc1ccc(OCC(=O)O)cc1 > 20.6 µM
